# Source: PubChem (Broad Institute)
# p53 PUMA act = mutant p53 pathway reactivation; SW480 PUMA-promoter luciferase; activation, % at 9.98 µM; 28,000 compounds, 1.5% hits; in the data active = activation above about 52%
# ID4 binder = binders of human ID4 protein; P47928; small molecule microarray, Flag-ID4 binding, fluorescence F/B; calls only; 31,000 compounds, 1.2% hits; call rule not given here;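 note: a binder raises fluorescence above local background on the spot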
# Target sequence (P47928 whole entry, looked up): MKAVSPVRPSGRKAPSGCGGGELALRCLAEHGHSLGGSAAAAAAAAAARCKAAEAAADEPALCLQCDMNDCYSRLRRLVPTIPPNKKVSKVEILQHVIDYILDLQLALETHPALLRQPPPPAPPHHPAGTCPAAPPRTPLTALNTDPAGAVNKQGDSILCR
# * marks the source's active call; other numbers are inactive results; i = inactive; · = no result shown; + = active, no number. In the library only some 2.1% were active in any assay of this set; here they are far more common.
SMILES,p53 PUMA act,ID4 binder
Cc1noc(C)c1NC(=O)Nc1ccc2c(c1)C(=O)N([C@H](C)CO)C[C@H](C)[C@H](CN(C)S(=O)(=O)c1cn(C)cn1)OCCCC[C@H](C)O2,1,i
COC(=O)c1cn(CCCNC(=O)[C@H](Cc2ccccc2)NS(=O)(=O)c2ccc(C)cc2)nn1,·,+
C[C@@H]1CN([C@@H](C)CO)C(=O)c2cc(NS(C)(=O)=O)ccc2O[C@@H](C)CCCCO[C@@H]1CN(C)C(=O)Nc1ccccc1,7,+
C[C@@H]1CN([C@@H](C)CO)C(=O)c2cc(-c3cccc(C(=O)N(C)C)c3)cnc2O[C@@H]1CN(C)C,·,i
COc1cccc(NC(=O)C(C)NS(=O)(=O)c2ccc(Cl)cc2)c1 (stereo unspecified),-5,i
C[C@@H]1CN([C@H](C)CO)C(=O)Cc2cc(NC(=O)Nc3ccccc3)ccc2O[C@H]1CN(C)C(=O)Nc1ccccc1,1,i
C=C1C[C@@]23CC[C@@H]4[C@](C)(C(=O)O)CCC[C@@]4(C)C2=CC[C@H]1C3,11,·
COc1cc2c(cc1NC(=O)CSc1nnc(N)s1)oc1ccccc12,117*,i
C[C@@H]1CN([C@@H](C)CO)C(=O)c2cc(NS(C)(=O)=O)ccc2O[C@@H](C)CCCCO[C@@H]1CN(C)Cc1ccc2c(c1)OCO2,-3,·
O=c1c(-c2ccc(O)cc2)coc2cc(OC3OC(CO)C(O)C(O)C3O)cc(O)c12 (stereo unspecified),90*,i
O=S(=O)(Nc1ncccn1)c1ccc(NC(=S)Nc2ccc3c(c2)CCC3)cc1,19,i
Cc1ccc(-c2nnc(SCc3ccccc3C#N)n2-c2ccccc2)cc1Cl,84*,i
COc1ccc(OCC(=O)Nc2cc(-c3nc4ccccc4s3)ccc2C)cc1,30,i
C[C@H](CO)N1C[C@H](C)[C@H](CN(C)CC2CC2)OCc2cn(nn2)CCCC1=O,·,i
CCC(=O)Nc1ccc(Cl)c(NC(=O)COc2ccc(Br)cc2)c1,18,i
O=C(COc1ccc(Br)cc1)Nc1cccc(-c2nc3ncccc3o2)c1,73*,i
C[C@@H]1CN([C@@H](C)CO)S(=O)(=O)c2ccc(C#CC3CCCC3)cc2O[C@H]1CN(C)C,·,i
O=C(CSc1ncnc2sc3c(c12)CCC3)Nc1cccc(-c2nc3ccccc3s2)c1,80*,i
CNC[C@H]1Oc2ccc(NC(=O)Nc3ccc4c(c3)OCO4)cc2C(=O)N([C@@H](C)CO)C[C@H]1C,-3,+
C[C@@H]1CN([C@H](C)CO)C(=O)c2cc(-c3cccc(C#N)c3)cnc2O[C@@H]1CN(C)Cc1ccncc1,4,·
COc1cc2c(cc1NC(=O)CSc1ccccn1)oc1ccccc12,38,i
C[C@H](CO)N1C[C@H](C)[C@@H](CN(C)C(=O)Nc2ccc3c(c2)OCO3)Oc2ccc(NC(=O)Cc3ccccc3)cc2CC1=O,5,+
Cc1ccc(S(=O)(=O)N(C)CC(=O)Nc2c(F)cccc2F)cc1,-6,i
CCCC#Cc1cnc2c(c1)C(=O)N([C@H](C)CO)C[C@@H](C)[C@@H](CN(C)C(=O)C1CCC1)O2,·,i
COc1cc(OC)cc(-c2nnc(SCc3cccc(C(=O)O)c3)o2)c1,-4,i
SMILES,p53 PUMA act,ID4 binder
C[C@@H]1CN([C@@H](C)CO)C(=O)c2cc(NC(=O)CCCN(C)C)ccc2O[C@H]1CN(C)C(=O)Nc1cccc2ccccc12,3,+
Cn1c(=O)c2c(nc(NCCN)n2C)n(C)c1=O,-9,i
COc1ccc(N2C(=O)CC(SCCc3nc4ccccc4[nH]3)C2=O)cc1 (stereo unspecified),-8,i
Cc1c(Cl)cccc1NC(=O)CCN1C(=O)c2ccccc2S1(=O)=O,1,i
CNC[C@@H]1Oc2ccc(NC(=O)Nc3ccc4c(c3)OCO4)cc2C(=O)N([C@H](C)CO)C[C@H]1C,-14,+
O=C(CC1(O)C(=O)N(Cc2ccc(Cl)cc2)c2ccc(Cl)cc21)c1ccco1 (stereo unspecified),-5,i
Cc1ccc(C)c(NC(=O)CN(c2cccc(F)c2)S(C)(=O)=O)c1,64*,i
CNC[C@@H]1OCCCC[C@H](C)Oc2ccc(NC(=O)Nc3ccc4c(c3)OCO4)cc2C(=O)N([C@H](C)CO)C[C@@H]1C,5,i
O=C(NCC[C@@H]1CC[C@@H](NC(=O)C2CCCC2)[C@@H](CO)O1)c1cc(Cl)cc(Cl)c1,·,i
